# BRCA1 expr act: activators of BRCA1 expression | MCF7-BRCA1-FFLuc reporter, luminescence, 48 h; response scale: scaled: vehicle 0%, 10 µM genistein 100% | Potency, µM (doses to about 46.1 µM), for inactives: top-dose activation, usual class: activators | 380,000 tested, 1.1% active; further: potency means the concentration at half of the fitted maximal effect; nearly all actives have a fitted effect of over 80% in size
#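 Quantitative HTS in MCF7 cells stably reporting BRCA1 expression via firefly luciferase. Compound treatment lasts 48 h at 37 °C in phenol-red free MEM. Activation is expressed relative to genistein at 10 microM and DMSO.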
# TCR activator: activators of T cell receptors; AID 504894; primary human leukocytes, anti-CD3, IL-2 HTRF, 48 h; Potency, µM (series often up to 9.22 µM), without a hit: at the top dose activation of IL-2 secretion, most hits filed as activators; 330,000 tested, under 10 active; further: % of control where 0% means no effect
#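 IL-2 release read by HTRF sandwich (Eu cryptate donor, d2 acceptor, 665 nm emission) after 48 hr exposure of primary human leukocytes to compound together with anti-CD3 beads in the absence of co-stimulatory signals.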
# pAkt inh: Akt phosphorylation inhibition; Neuro2A IGF-stimulated pAkt S473 HTRF, 20 min; stronger effect = lower value; activity change, % for hits at 50 µM; 360,000 tested, 0.32% active; in the data active means activity change below about -80%; inconclusive means mostly about -51% to -80%; further: on the % scale 0 is the no-effect control and ±100 the full control effect
#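 Neuro2A cells in DMEM with 0.5% FBS, overnight at 37 deg C, given compound at single 50 µM final, then IGF (6 nM final) for 20 min at 37 deg C. Lysed; phospho-Akt Ser473 by HTRF after 24 h, 665/615 ratio.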
# PINK1 modulator: changes PINK1 expression | PINK1 immunofluorescence, high-content cytometry, 24 h | Potency, µM (top dose mostly 76.6 µM), for the others: top-dose activation (PINK1 increase), hits mostly activators | 410,000 tested, 0.2% active; active means well fitted activation curve with a large enough effect; inconclusive means small, poorly fitted or top-dose-only effect; cell line not stated here; further: potency means the concentration at half of the fitted maximal effect; % of control where 0% means no effect; nearly all actives have a fitted effect of over 65% in size
#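 Cells are seeded, rested 12 hours, then given compound at five concentrations or DMSO for 24 hours. After fixation, blocking and antibody staining, PINK1 amount and mitochondrial localization are scored; CCCP serves as control.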
# Starred values were filed as active, the others as inactive; i = inactive; ? = inconclusive; . = no result given; [ ] = remark or other dose. In the library only some 1.5% were active in any assay of this set; here they are far more common. Unless noted, the call rests on the fitted dose curve; in most records, active means well fitted curve in the direction sought with a large enough effect; inconclusive means small, poorly fitted or top-dose-only effect, or another doubt; inactive means no such curve, though single readings can be large; an effect the other way counts as inactive or inconclusive.
SMILES,BRCA1 expr act,TCR activator,pAkt inh,PINK1 modulator
CC(NC(=O)/C(C#N)=C/c1cn[nH]c1-c1ccccc1)c1ccccc1 (centres undefined),-9%,1%,i,0%
Cc1ccc(NC(=O)c2ccc3c(c2)nnn3C)cc1,7.1µM*,1%[46.1 µM],i,8%
CCCCn1c(SCC(=O)Nc2cc(C)on2)nc2ccsc2c1=O,-39%,.,-101%*,?
COc1cccc(NC(=O)Nc2ccc3c(c2)nnn3C)c1,7.9µM*,1%[46.1 µM],i,2%
Cn1c(C(=O)N2CCOCC2)cnc1Sc1ncc(C(F)(F)F)cc1Cl,-10%,0%,-114%*,0%
COc1ccc2cc(C3=CCCCC3)ncc2c1,2.8µM*,5%,i,6%
CN(Cc1nccn1C)C(=O)c1ccc2nc(Cc3ccccc3F)oc2c1,13µM*,2%,i,-1%
COc1ccc(NC(=O)Nc2ccc(Br)c(C)c2)cc1,11µM*,-4%,i,0%
COc1ccc(NC(=O)c2ccc(=O)oc2)cc1,26%,-14%,i,.
Cc1cccnc1-c1cccc2c1OC(CNC(=O)/C=C/c1cccs1)C2 (centres undefined),.,.,.,3%
Clc1ccc(OCc2nnc(-c3ccccc3Br)o2)c(Cl)c1,3.2µM*,2%,i,5%[38.3 µM]
Cc1cc(C(=O)Nc2ccccc2-c2nc(CNC(=O)C3(C)CCCCC3)c(C)o2)c(C)o1,.,.,.,-1%
CCn1nc(C)c(CN2CCC3(CCC(CNC(=O)c4ccccc4)O3)CC2)c1C (centres undefined),.,.,.,0%
CCc1nnc(NC(=O)/C=C/c2ccco2)s1,4µM*,-7%[46.1 µM],i,1%
Cc1ccc(SCCN2CCC(C)CCC2=O)cc1 (centres undefined),8.9µM*,-9%,i,2%
COc1ccc2oc(=Nc3ccc(C(=O)O)cc3)c(C(=O)NCc3ccco3)cc2c1,-1%,5%,i,-1%
O=C(Nc1ccc2c(c1)OCO2)Nc1ccc(F)cc1F,3.2µM*,-1%,i,5%
Cc1ccc2nc(-c3cccc(N)c3)[nH]c2c1,-17%,7%[46.1 µM],i,-1%
COc1cc(Cl)ccc1OCc1cc(C(=O)N(C)CCc2cnn(C)c2)no1,7.1µM*,3%,i,0%
CCCSc1nc2c(cnn2-c2ccccc2)c(=O)n1N,0%,3%,i,1%
COCCNC(=O)CSc1ccc(C)cc1,2%,3%,i,1%
CCC(=O)Nc1ccc2oc(-c3cccnc3)nc2c1,10µM*,4%,i,-1%
Cc1[nH]nc(SCC(=O)N2CCCCC2)c1[N+](=O)[O-],21%,-3%,i,-1%
CCc1cc(C(=O)NCC2Cc3cccc(-c4ccc(C(=O)OC)cn4)c3O2)no1 (centres undefined),.,.,.,1%
C=CCSc1n[nH]c(-c2ccc(OCCC)cc2)n1,3.5µM*,.,i,14%[38.3 µM]
SMILES,BRCA1 expr act,TCR activator,pAkt inh,PINK1 modulator
C=CCc1cccc2cc(-c3nc4ccc(C)cc4[nH]3)c(=O)oc12,2µM*,.,.,-1%
N#Cc1ccc(C=NN2CCCCCC2)cc1,6.3µM*,-3%,i,2%
O=C(COc1ccc(Br)cc1Cl)NC(=O)NC1CCCC1,?,.,i,15%
CCCc1cc(C(=O)Nc2cccnc2Cl)no1,0%,-2%,i,2%
CCN(CC)C(=O)CSc1n[nH]c(=O)n1CCc1ccccc1,-29%,1%,i,-1%
O=C(Nc1ccc(Br)cc1)c1ccccc1Br,1.1µM*,-3%,i,3%
Cc1nn(C)c(Cl)c1CN1CCOc2ccc(CN3CCC(Oc4cccnc4)CC3)cc2C1,.,.,.,0%
CC(C)(C)OC(=O)N1CCC(c2c(C(=O)NCc3ccccc3)cnn2-c2cccc(F)c2)CC1,.,.,.,1%
CN(c1ccccc1)c1nc2ccsc2c(=O)s1,10µM*,-12%,i,1%
N#C/C(=C(/O)CN1CCCCC1)c1nc(-c2ccc(Cl)cc2)cs1,7.1µM*,3%,i,8%[38.3 µM]
O=C(NCC(=O)N1CCCCC1)c1sc2ccccc2c1Cl,4.5µM*,-8%,i,2%
C=CCSc1n[nH]c(-c2ccc(OCCCC)cc2)n1,7.9µM*,-3%,i,4%
Cc1ccnc(N(C(=O)Nc2ccccc2)C2=NCC(C)(C)S2)c1,3.2µM*,0%,i,0%
CCCOc1ccc(-c2nc(SCC(=O)c3ccc(Cl)cc3)n[nH]2)cc1,.,.,.,12%
Cc1ccc(/C=C2\SC(=S)N(CCCC(=O)Nc3cc(C)on3)C2=O)cc1,-67%,4%,i,-1%
Cc1cccc(C)c1NC(=O)CSc1nc(C)c(CC(=O)c2ccc(Br)cc2)c(C)c1C#N,-31%,-1%,-102%*,3%
Cc1ccc(SCc2cn3ccccc3n2)cc1,?,2%,i,2%
Cc1cc(OCc2cc(C(=O)N(C)C3CCOC3)no2)cc(C)c1Cl (centres undefined),2.8µM*,5%,i,1%
CCC1C(=O)NCCN1Cc1ccc2c(c1)CN(Cc1cc(OC)c3c(c1)OCO3)CCO2 (centres undefined),.,.,.,-1%
N#C/C(=C\c1cccs1)C(=O)Nc1nccs1,14µM*,2%,i,0%
Cc1nn(-c2ccccc2)c(/N=C/c2ccc(O)cc2)c1-c1ccccc1,5.6µM*,7%[46.1 µM],i,14%
CCCCCCCCCC[n+]1cc(Br)cc(Br)c1,-79%,.,.,0%
CCCCOC(=O)Cn1c(-c2ccccc2)nc2ccccc2c1=O,-4%,-1%,i,2%
Nc1c(N=Nc2ccc([N+](=O)[O-])cc2)c(S(=O)(=O)O)cc2cc(S(=O)(=O)O)c(/C=C/c3ccccc3)c(O)c12,-18%,.,.,0%
CCN(CCC#N)c1ccc(/C=C/c2ccnc3ccccc23)cc1,-52%,.,.,2%
SMILES,BRCA1 expr act,TCR activator,pAkt inh,PINK1 modulator
CN(C)CCCNc1oc(-c2ccc(Cl)cc2)nc1C#N,12%,3%[46.1 µM],i,0%
CC(=O)Nc1ccc(N=Nc2c(C)[nH]n(C(N)=S)c2=O)cc1,10µM*,0%,i,3%
COc1ccc(NC(=O)CN2CCCCC2)c([N+](=O)[O-])c1,10µM*,0%,i,.
COc1ccc2nc(NCc3ccccc3)[nH]c2c1,-31%,0%,i,16µM*
CC(=O)C(C(C)=O)c1c(Cl)c(O)c(O)c2c(C(=O)c3ccccc3)coc12,-72%,8%,i,16µM*
CCCCCCn1c(SCC(=O)c2c(N)n(C)c(=O)n(C)c2=O)nc2ccccc21,7%,0%,-98%*,11%
CCN(C(C)=O)c1nnc(CSc2nc3ccccc3s2)s1,24%,-1%,i,0%
CC(=O)c1cccc(NC(=O)CN2C(=O)CCc3cc(S(=O)(=O)N4CCCCC4)ccc32)c1,0%,.,.,-1%
CC(=O)c1ccccc1-c1ccc2c(c1)CC(CNC(=O)c1ccnc(Cl)c1)O2 (centres undefined),.,.,.,2%
CCOc1ccc(/C=C2\CCC(C3CCCC3)C2=O)cc1 (centres undefined),4µM*,-10%,i,1%
O=C(NC1CCN(Cc2ccccc2)C1)c1cnn(-c2ncc3c(n2)-c2ccccc2CC3)c1C1CC1 (centres undefined),.,.,.,1%
